Holding throughout (test): NCI-60 one-dose screen, 48 h (100 = growth as untreated, 0 = no growth, -100 = all killed)
In one test the test system is HT29 colon. As to conditions: 10 µM unless noted.
A further test concerns SNB-75 CNS. To be noted: 10 µM unless noted.
The next test concerns SNB-19 CNS. To be noted: 10 µM unless noted.
The subject of the next test is U251 CNS. To be noted: 10 µM unless noted.
Another test deals with PC-3 prostate. As to conditions: 10 µM unless noted.
In another test the test system is SK-MEL-5 melanoma. As to conditions: 10 µM unless noted.
The subject of another test is UACC-62 melanoma. As to conditions: 10 µM unless noted.
The next test concerns LOX IMVI melanoma. To be noted: 10 µM unless noted.
In the next test the test system is SK-MEL-28 melanoma. As to conditions: 10 µM.
For a further test, the system named is SK-MEL-2 melanoma. As to conditions: 10 µM unless noted.
The next test relates to SN12C renal. As to conditions: 10 µM unless noted.
A further test has as its system UO-31 renal. To be noted: 10 µM unless noted.
A further test concerns TK-10 renal. To be noted: 10 µM unless noted.
Another test relates to ACHN renal. To be noted: 10 µM unless noted.
In another test the test system is CAKI-1 renal. To be noted: 10 µM unless noted.
The test system of a further test is A498 renal. To be noted: 10 µM unless noted.
The next test relates to CCRF-CEM leukemia. To be noted: 10 µM unless noted.
For a further test, the system named is MOLT-4 leukemia. To be noted: 10 µM unless noted.
In a further test the test system is SR leukemia. To be noted: 10 µM unless noted.

About 83,000 compounds went through this panel and 20% of them were active in at least one assay; those are over-represented in the sample as a whole.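 Growth was measured after 48 h exposure to one concentration of compound in 96-well plates. Values under 10 count as active.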 Unmarked numbers belong to inactive results. Calls of active or inactive are those of the source.

With `NC1(N2SC(S)=C3CCCC=C32)CCCCC1`, the growth with HT29 colon is 97.1%; in the test with SNB-75 CNS, 91.7%; in the test with SNB-19 CNS, 96.9%; in the test on U251 CNS, 101%; in the test on PC-3 prostate, 109%; with SK-MEL-5 melanoma, 104%. Also, the growth was 104% with UACC-62 melanoma; 94.7% with LOX IMVI melanoma; 114% in the test on SK-MEL-28 melanoma; 111% in the test with SK-MEL-2 melanoma; 104% in the test on SN12C renal; 78.6% in the test with UO-31 renal. For the same compound, the growth with TK-10 renal was 99.5%; with ACHN renal, 102%; with CAKI-1 renal, 97%; with A498 renal it was 101%; with CCRF-CEM leukemia, 105%; with MOLT-4 leukemia, 87%. Moreover, in the test with SR leukemia, the growth is 86.9%.
Consider `CCCCc1c(CCC)c(=N)c2ccccc2n1C`, for which the growth in the test on HT29 colon is 26.6%; in the test with SNB-75 CNS, 96.8%; with SNB-19 CNS, 111%; in the test with U251 CNS it was 59.3%; with PC-3 prostate, 77.2%; in the test with SK-MEL-5 melanoma, 78%. Besides, the growth was 97.9% in the test with UACC-62 melanoma; 59% in the test on LOX IMVI melanoma; 72.2% with SK-MEL-28 melanoma; 101% in the test with SK-MEL-2 melanoma; 79.7% with SN12C renal; 65.6% in the test on UO-31 renal. The growth in the test on TK-10 renal was 84.3%; with ACHN renal, 78.4%; in the test with CAKI-1 renal, 81%; in the test with A498 renal, 75.9%; in the test with CCRF-CEM leukemia, 49.8%; in the test on MOLT-4 leukemia, 60.6%. The growth with SR leukemia was 6.82% (active).
As for `O=C(N/N=C/c1ccccc1O)C(=O)Nc1ccc(F)cc1`, the growth was 40.9% with HT29 colon; 85.5% with SNB-75 CNS; 53.9% in the test on SNB-19 CNS; 33.5% with U251 CNS; 54.7% in the test on PC-3 prostate; 55.5% in the test with SK-MEL-5 melanoma. Also, the growth is 35.1% with UACC-62 melanoma; 27.2% in the test with LOX IMVI melanoma; 59.4% in the test with SK-MEL-28 melanoma; 71.6% in the test on SK-MEL-2 melanoma; 44.5% in the test with SN12C renal; 19.3% in the test on UO-31 renal. Also, the growth with TK-10 renal was 53.8%; with ACHN renal, 30.4%; with CAKI-1 renal it was 22.7%; in the test on A498 renal it was 92.4%; in the test on CCRF-CEM leukemia it was 23%; with MOLT-4 leukemia it was 21.3%. Further, the growth in the test with SR leukemia was 23.3%.
For `CCOC(=O)c1c(Cl)c2c(n1Cc1ccccc1)-c1oncc1CCC2`, the growth in the test with HT29 colon was 25.8%; in the test on SNB-75 CNS, 69.1%; in the test on SNB-19 CNS, 83.2%; in the test on U251 CNS it was 64.5%; with PC-3 prostate, 65.6%; in the test on SK-MEL-5 melanoma, 53.1%. Also, the growth in the test on UACC-62 melanoma is 49.2%; in the test on LOX IMVI melanoma, 66.7%; in the test on SK-MEL-28 melanoma, 44.7%; in the test with SK-MEL-2 melanoma it was 52.7%; in the test with SN12C renal, 63.9%; in the test on UO-31 renal, 72.4%. Also, the growth with TK-10 renal was 98.9%; in the test on ACHN renal, 65.8%; in the test with CAKI-1 renal, 59.5%; with A498 renal, 56.9%; with CCRF-CEM leukemia, 59.7%; in the test on MOLT-4 leukemia it was 52.6%. For the same compound, in the test on SR leukemia, the growth was 0.79% (active).
For `CCOC(=O)c1cnc2ccc(Cl)cc2c1NCCCN(C)C`, the growth is 27.3% with HT29 colon; 35.6% in the test on SNB-75 CNS; 24.5% in the test on SNB-19 CNS; 8.33% (active) in the test with U251 CNS; 25.7% with PC-3 prostate; -50.8% (active) in the test on SK-MEL-5 melanoma. Further, the growth in the test with UACC-62 melanoma is -15.6% (active); in the test with LOX IMVI melanoma, 1.24% (active); with SK-MEL-28 melanoma, 50.1%; with SK-MEL-2 melanoma, -0.411% (active); with SN12C renal, 18.1%; in the test with UO-31 renal it was -22.8% (active). Also, the growth with TK-10 renal is 33.8%; with ACHN renal, 18.3%; with CAKI-1 renal it was -4.21% (active); in the test with A498 renal it was 31%; with CCRF-CEM leukemia, -4.96% (active); in the test with MOLT-4 leukemia, -5.58% (active). Moreover, the growth in the test with SR leukemia was -5.95% (active).
Turning to `Cn1c(C(=O)c2cccc3ccccc23)nc2ccccc21`, the growth with HT29 colon was 20.7%; in the test on SNB-75 CNS, 38.9%; with SNB-19 CNS, 10.3%; in the test on U251 CNS it was 5.7% (active); with PC-3 prostate, 27.7%; in the test with SK-MEL-5 melanoma, -38.1% (active). The growth with UACC-62 melanoma was -27.2% (active); in the test on LOX IMVI melanoma, 2.82% (active); in the test on SK-MEL-28 melanoma it was 40.8%; with SK-MEL-2 melanoma it was 9.69% (active); in the test with SN12C renal, 11.8%; in the test with UO-31 renal it was -21.3% (active). The growth in the test with TK-10 renal is 21.3%; with ACHN renal it was 11%; in the test with CAKI-1 renal, -11.9% (active); with A498 renal, 36.3%; with CCRF-CEM leukemia, 8.07% (active); in the test with MOLT-4 leukemia it was 9.16% (active). For the same compound, the growth in the test on SR leukemia was 4.54% (active).
As for `O=S1(=O)CCN(Cc2ccccc2)CC1`, the growth in the test on HT29 colon was 103%; in the test with SNB-75 CNS, 111%; in the test on SNB-19 CNS it was 92%; in the test with U251 CNS, 104%; in the test on PC-3 prostate, 101%; in the test with SK-MEL-5 melanoma, 96.5%. Further, the growth in the test with UACC-62 melanoma is 106%; with LOX IMVI melanoma, 98.3%; in the test with SK-MEL-28 melanoma, 102%; in the test on SK-MEL-2 melanoma, 119%; in the test on SN12C renal it was 101%; in the test with UO-31 renal, 103%. Moreover, the growth with TK-10 renal is 94.3%; with ACHN renal it was 97%; in the test on CAKI-1 renal, 89.1%; in the test with A498 renal, 75.9%; in the test with CCRF-CEM leukemia it was 98.1%; in the test on MOLT-4 leukemia, 105%. The growth in the test with SR leukemia was 87.3%.
For the compound `NNC(=O)CNC(=O)Nc1n[nH]c(=S)s1`, the growth with HT29 colon is 95.9%; with SNB-75 CNS, 92.1%; with SNB-19 CNS it was 106%; in the test with U251 CNS, 105%; with PC-3 prostate, 95.9%; with SK-MEL-5 melanoma, 105%. Further, the growth is 104% in the test on UACC-62 melanoma; 98.1% in the test on LOX IMVI melanoma; 106% in the test on SK-MEL-28 melanoma; 97.7% with SK-MEL-2 melanoma; 98.1% in the test with SN12C renal; 73.6% with UO-31 renal. Moreover, the growth is 107% with TK-10 renal; 94.4% with ACHN renal; 98.3% with CAKI-1 renal; 98.3% with A498 renal; 89.5% in the test on MOLT-4 leukemia; 83.3% in the test on SR leukemia.
Take `CCOc1ccc2c(c1)CN(Cc1ccc(Cl)cc1)CO2`: the growth is 57.3% with HT29 colon; -39.4% (active) in the test on SNB-75 CNS; 18.1% with SNB-19 CNS; 25.4% in the test on U251 CNS; 49.1% in the test with PC-3 prostate; 74.1% with SK-MEL-5 melanoma. Moreover, the growth is 62.4% in the test with UACC-62 melanoma; 35.2% in the test on LOX IMVI melanoma; 41.9% in the test on SK-MEL-28 melanoma; 50.4% in the test with SK-MEL-2 melanoma; 67.7% with SN12C renal; 40.5% in the test on UO-31 renal. In addition, the growth in the test on TK-10 renal is 20.1%; in the test on CAKI-1 renal, 54.2%; in the test with A498 renal, 39.5%; in the test with CCRF-CEM leukemia, 78.1%; with MOLT-4 leukemia it was 83.2%; with SR leukemia, 41.5%.

Values taken from PubChem BioAssay (NCI).
